Drawing on article PMC7819943, “Rice protein-binding microarrays: a tool to detect cis-acting elements near promoter regions in rice”, this text covers binding signal for 44 sequences.

Whole data set: some 68,000 sequences, median “fluorescence intensity (a.u.)” near 9,100, cut for the highest 2% near 16,000. The entries come from a sample that favours the highest values as a whole.

The target of the test is OsWRKY34 (Oryza sativa, UniProt Q0JBA9 1-250). The test can be described thus: protein-binding microarray (RPBM); PBS, 2% BSA, 51.3 ng/ul salmon testes DNA, 50 uM zinc acetate, 200 nM TF, 25 C, 1 h; high values mean tight binding. Conditions: protein: recombinant; tags: N-terminal polyhistidine and DsRed monomer fusion (pET32a); label: CyDye5-dUTP incorporated in the synthesized complementary strand; 3' TTTTT single-stranded linker to array surface; dsDNA, one strand shown. A digest of the protocol: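 Polyhistidine-tagged DsRed fusions of transcription factors, joined at the N-terminus, were expressed in E. coli BL21-CodonPlus and isolated on Ni–NTA. They were incubated at 200 nM for 1 h at 25 °C on a custom Agilent array, double-stranded and BSA-blocked, in PBS with 2% BSA, salmon testes DNA and 50 µM zinc acetate. The binding signal is per-feature fluorescence intensity (arbitrary units) read on an Axon 4000B scanner after washing.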
Chain of OsWRKY34 (Q0JBA9 entry or part of it): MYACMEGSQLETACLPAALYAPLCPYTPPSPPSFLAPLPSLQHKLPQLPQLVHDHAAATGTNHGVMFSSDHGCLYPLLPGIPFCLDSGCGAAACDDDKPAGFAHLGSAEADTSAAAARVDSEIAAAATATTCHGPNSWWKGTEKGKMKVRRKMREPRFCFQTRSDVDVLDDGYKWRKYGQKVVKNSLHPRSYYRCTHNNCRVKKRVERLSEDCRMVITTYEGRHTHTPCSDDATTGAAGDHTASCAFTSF
Regarding “TAACACCCAACACTTACACTCTGGCATTTTGGAGGTCTTGCGGAGTCACCTAGTGCAG”, the binding signal was 8990 fluorescence intensity (a.u.).
The result for “GGCTCGGGGCGGCGGAATCATGGGCGATTGGGGCGGCAACCGGAGTCACCTAGTGCAG” reads 22500 fluorescence intensity (a.u.); that for “ATGACCGGCCACCACCATTGCCACCGGCCGATCTCCTCTTCGGAGTCACCTAGTGCAG”, 9360 fluorescence intensity (a.u.).
As for “GTTTTACATTTGTCCTAAATCAAACATATCTATCTTTGACCGGAGTCACCTAGTGCAG”, the binding signal is 8180 fluorescence intensity (a.u.).
On to “CATTTAGTTTGGGATGGGGTGGTTGATCCGATTTTTTCTGCGGAGTCACCTAGTGCAG”, for which the binding signal was 14700 fluorescence intensity (a.u.).
As for “TCTCTCGTTTTCCACACACACGTTTTTTAAACTGCTAAACCGGAGTCACCTAGTGCAG”, the figure is 10200 fluorescence intensity (a.u.).
Turning to “GGGTTATGTTTCATTTGTATTATTTTCTTAATTCTTACACCGGAGTCACCTAGTGCAG”, the binding signal is 12700 fluorescence intensity (a.u.).
As for “GTCTCCGCGCGCGCTCTCTCTTTCGTTCACTCTCGCTTTCCGGAGTCACCTAGTGCAG”, the figure is 14500 fluorescence intensity (a.u.); as for “GGGCTGGTTTGGCTTGGCTGTTACAAAGACAAAGAATGACCGGAGTCACCTAGTGCAG”, 16800 fluorescence intensity (a.u.); as for “GGTTGGTGACGCGTTGTTGTTTGTTCCTCAAATTTGTTCTCGGAGTCACCTAGTGCAG”, 16500 fluorescence intensity (a.u.).
The result for “ATTGGTCGTCTTGCTGAGCTCTCGTACTTGGATCTCTCTACGGAGTCACCTAGTGCAG” reads 11100 fluorescence intensity (a.u.); that for “TCCGCTCGTTCCTCTCCCGACGAGGGTGGGTGGGGTGGGGCGGAGTCACCTAGTGCAG”, 22700 fluorescence intensity (a.u.); that for “CATTTTTCTAATTACAAAGTCCATTTCTTTTTATGTTTTCCGGAGTCACCTAGTGCAG”, 8830 fluorescence intensity (a.u.).
As to “GGCGATCCGGCTTAACTACTTTGTTTGTTTCTCTGTGCAACGGAGTCACCTAGTGCAG”, the binding signal was 8480 fluorescence intensity (a.u.).
The result for “CTCCCTCCGTTTCTAAATATTTGATACCGTTGACTTTTTACGGAGTCACCTAGTGCAG” reads 22300 fluorescence intensity (a.u.); that for “GATCTTGTGCACCTTACAAATTACATTGCCGACCATAAAACGGAGTCACCTAGTGCAG”, 9320 fluorescence intensity (a.u.).
The result for “TCCGTTTTTGTGGTTTTCGATGGATTCCGTCGTCGCCGACCGGAGTCACCTAGTGCAG” reads 9660 fluorescence intensity (a.u.).
On to “TTCCTAGTACTATCTGCGTTGCGTTGACTGACATGTGGGCCGGAGTCACCTAGTGCAG”, for which the binding signal is 17000 fluorescence intensity (a.u.).
As for “CACGCGATGAAATCATCTGCGCATCCTGTACTTTCAATTTCGGAGTCACCTAGTGCAG”, the binding signal is 8030 fluorescence intensity (a.u.).
The result for “CTAAATGTTTGACGCCGTTGACTTTTTAAATATGTTTGACCGGAGTCACCTAGTGCAG” reads 32300 fluorescence intensity (a.u.); that for “TCGCTGCTCTGCCCTTTTCCCTTTTTTTTTCTTTCTTCATCGGAGTCACCTAGTGCAG”, 10200 fluorescence intensity (a.u.); that for “TCTCAGCGGCCCGAACCTGTCTACGTCGCCCGTGTCTTGTCGGAGTCACCTAGTGCAG”, 11200 fluorescence intensity (a.u.).
The result for “AAGATTCTTCTCTTCGTCGACGACCCGGCCTCTCGCTCTCCGGAGTCACCTAGTGCAG” reads 9630 fluorescence intensity (a.u.); that for “ACCATCTTTTAAATCAGACCTCTCACCAATTTTGATATTTCGGAGTCACCTAGTGCAG”, 8230 fluorescence intensity (a.u.).
“CAACAGACTCTTCCCCTTCGCTCGCTCGCCTCCTCTTTCCCGGAGTCACCTAGTGCAG”: the binding signal is 8220 fluorescence intensity (a.u.).
Regarding “TAATACTCCCTCCGTATTTTAATGTATGATGCCGTTGACTCGGAGTCACCTAGTGCAG”, the binding signal is 10600 fluorescence intensity (a.u.).
Take “AAACCATGCGGCGCACGAGCCACTCGCACTCGCACTCGCACGGAGTCACCTAGTGCAG”: the binding signal is 9360 fluorescence intensity (a.u.).
The result for “CTCGTTATATCTATTATAAATTTTTTAATATACATGTTATCGGAGTCACCTAGTGCAG” reads 9040 fluorescence intensity (a.u.); that for “GTTTGAGGGTTTTTTGTTGGTTTAGAATCATCTTTTTCTTCGGAGTCACCTAGTGCAG”, 9210 fluorescence intensity (a.u.); that for “TCATCCCACCGACGTCAGCAAGCCATCGCCATCAAGCCCACGGAGTCACCTAGTGCAG”, 9760 fluorescence intensity (a.u.).
As for “ATCTTATTAATTAATTCTTTGTGTTTCATATTATTCTAATCGGAGTCACCTAGTGCAG”, the figure is 10300 fluorescence intensity (a.u.).
In the case of “CTGGGTGTTCAGATATATTACTAGAGGTCATACCATACAACGGAGTCACCTAGTGCAG”, the binding signal was 8130 fluorescence intensity (a.u.).
As for “CTCGTATAGTTAGCTTGGAGGACTGAGCTTTGTGGGTGGGCGGAGTCACCTAGTGCAG”, the figure is 8880 fluorescence intensity (a.u.); as for “TATTTTTTGCATTTTGCTCCCTGATTTGAACTGTATTTCTCGGAGTCACCTAGTGCAG”, 8660 fluorescence intensity (a.u.).
The result for “GCCTGGTTTTATAAGTTGTGGGATGGGTTATATCTAGTATCGGAGTCACCTAGTGCAG” reads 28800 fluorescence intensity (a.u.); that for “TATATATATATATATATATATATATATATATATGTGTGTGCGGAGTCACCTAGTGCAG”, 18100 fluorescence intensity (a.u.).
As to “CTTCCTAACGTTCATATCTCTGTGTTTTTAGTGTGTCATACGGAGTCACCTAGTGCAG”, the binding signal is 9860 fluorescence intensity (a.u.).
Regarding “GACTATAGAGGCTTTGTTTGTTTGGGGTGTGTTTTTGTCTCGGAGTCACCTAGTGCAG”, the binding signal was 17200 fluorescence intensity (a.u.).
With “TTTGCATTTATTTTTCATTGTTTCCGTCACTTTAGAAATTCGGAGTCACCTAGTGCAG”, the binding signal was 8260 fluorescence intensity (a.u.).
As for “CACTTTATTTTTGAAAATTCGGGTGGGTAAGCTGGTGACTCGGAGTCACCTAGTGCAG”, the figure is 19200 fluorescence intensity (a.u.); as for “TGGTTTTATGTGTGAGTTGGGGTAGTGGCGTTGGTAGGTTCGGAGTCACCTAGTGCAG”, 11700 fluorescence intensity (a.u.).
As to “CTCTTGGCGATTTGCGGAAGTTGTTGTTGTCCCCTTGCTCCGGAGTCACCTAGTGCAG”, the binding signal was 8060 fluorescence intensity (a.u.).
The result for “CTGCGGGGAGGTGTAGGAGGAGGAGGGCGGAGGAGGTGGTCGGAGTCACCTAGTGCAG” reads 8780 fluorescence intensity (a.u.).
As for “CAACCTCTTGCTAACTTTCCTTTGAGTCTATCTCTCTCATCGGAGTCACCTAGTGCAG”, the binding signal is 10700 fluorescence intensity (a.u.).
